Article PMC5540273 (PLoS ONE, 2017)
Values joined by “and” are separate entries in the source; they are usually repeats but may differ in a detail not shown here. Equal entries are not always repeated. Where two headings read alike, the source gives them in different places.

Experiments:
Conditions in all cases: concentration: 1 μM, replicates: in singlicate, n = 1
EPHA3 = test system: EPHA3
EPHA4 = test system: EPHA4
EPHA5 = test system: EPHA5
EPHA6 = test system: EPHA6
EPHA7 = test system: EPHA7
EPHA8 = test system: EPHA8
EPHB1 = test system: EPHB1
EPHB2 = test system: EPHB2
EPHB3 = test system: EPHB3
EPHB4 = test system: EPHB4
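Note: KINOMEscan kinase panel screen.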

Row | SMILES | %Inh (EPHA3) [%] | %Inh (EPHA4) [%] | %Inh (EPHA5) [%] | %Inh (EPHA6) [%] | %Inh (EPHA7) [%] | %Inh (EPHA8) [%] | %Inh (EPHB1) [%] | %Inh (EPHB2) [%] | %Inh (EPHB3) [%] | %Inh (EPHB4) [%] | %Inh (EPHA3; 1 µM) | %Inh (EPHA4; 1 µM) | %Inh (EPHA5; 1 µM) | %Inh (EPHA6; 1 µM) | %Inh (EPHA7; 1 µM) | %Inh (EPHA8; 1 µM) | %Inh (EPHB1; 1 µM) | %Inh (EPHB2; 1 µM) | %Inh (EPHB3; 1 µM) | %Inh (EPHB4; 1 µM)
1 | O=C(Nc1n[nH]c2cc(-c3cccc(F)c3)ccc12)C1CC1 [SB-735464] | 17 | 24 | 0 | 14 | 14 | 13 | 0 | 0 | 20 | 21 |  |  |  |  |  |  |  |  |  | 
2 | COc1cc2c(cc1OCCN1CCN(C)CC1)ncc1c3ccc(C#N)cc3[nH]c21 | 18 | 1 | 0 | 0 | 0 | 0 | 10 | 0 | 2 | 0 |  |  |  |  |  |  |  |  |  | 
3 | NS(=O)(=O)c1cccc(-c2ccc3ncc(N4CCOCC4)nc3c2)c1 [GSK1535721] | 11 | 8 | 0 | 8 | 3 | 11 | 5 | 6 | 9 | 17 |  |  |  |  |  |  |  |  |  | 
4 | Cc1nnc(-c2ccc(C)c(-c3ccc(C(=O)Nc4ccc(NS(C)(=O)=O)cc4)cc3)c2)o1 [GW702865] | 8 | 0 | 0 | 0 | 0 | 3 | 6 | 10 | 0 | 5 |  |  |  |  |  |  |  |  |  | 
5 | O=c1cc(N2CCOCC2)nc2n(Cc3cccc(F)c3)ccn12 [GSK2297430] | 0 | 10 | 0 | 10 | 4 | 13 | 0 | 0 | 14 | 17 |  |  |  |  |  |  |  |  |  | 
6 | Cl.Oc1cccc(Nc2ccnc3cc(-c4ccncc4)ccc23)c1 [GW494601] | 76 | 84 | 95.3 | 88 | 0 | 97 | 96.2 | 70 | 27 | 94.2 |  |  |  |  |  |  |  |  |  | 
7 | COc1cc2ncn(-c3cc(OCc4sccc4Cl)c(C(N)=O)s3)c2cc1OC [GSK448459] | 0 | 0 | 0 | 2 | 0 | 11 | 3 | 9 | 6 | 0 |  |  |  |  |  |  |  |  |  | 
8 | O=C1Cc2cc(Nc3nc(NCc4cccc(S(=O)(=O)C(F)(F)F)c4)ncc3C(F)(F)F)ccc2N1 | 0 | 0 | 10 | 0 | 0 | 0 | 0 | 0 | 1 | 8 |  |  |  |  |  |  |  |  |  | 
9 | O=C(NCCCN1CCOCC1)c1cccc(Nc2nccc(Nc3ccc(Oc4ccccc4)cc3)n2)c1 [GW663929] | 25 | 3 | 0 | 3 | 0 | 0 | 1 | 0 | 2 | 14 |  |  |  |  |  |  |  |  |  | 
10 | CN(C(=O)c1ccc(-c2cc(-c3c[nH]nc3-c3ccccn3)ccn2)cc1)C1CCOCC1 [GW810083] | 27 | 0 | 4 | 0 | 0 | 0 | 0 | 0 | 0 | 0 |  |  |  |  |  |  |  |  |  | 
11 | Cc1nnc(-c2ccc3occ(-c4ccc(C(C)O)cc4)c3c2)o1 (centres unmarked) | 0 | 30 | 0 | 52 | 3 | 0 | 9 | 15 | 12 | 13 |  |  |  |  |  |  |  |  |  | 
12 | CN1c2ccc(NCc3ccc(F)cc3)cc2-c2c(cnn2C)S1(=O)=O | 0 | 0 | 0 | 0 | 0 | 0 | 0 | 0 | 6 | 0 |  |  |  |  |  |  |  |  |  | 
13 | Fc1ccc(-c2nn3c(OCC(F)(F)F)cccc3c2-c2ccncc2)cc1 [GW514784] | 24 | 3 | 0 | 11 | 0 | 13 | 16 | 0 | 6 | 1 |  |  |  |  |  |  |  |  |  | 
14 | COc1cc(Nc2nccc(N3CCC(NC(=O)c4cccc(NC(C)=O)c4)C3)n2)cc(OC)c1OC (centres unmarked) [GSK1379754] | 0 | 9 | 6 | 20 | 11 | 26 | 15 | 0 | 17 | 12 |  |  |  |  |  |  |  |  |  | 
15 | CC(C)(CN)c1nc(-c2ccc(Cl)c(O)c2)c(-c2ccncc2)[nH]1.O=C(O)C(F)(F)F [SB-477794] |  |  |  |  |  |  |  |  |  |  | 50% and 61% | 42% and 23% | 0% and 2% | 74% and 63% | 35% and 20% | 87% and 85% | 45% and 20% | 37% and 30% | 35% and 14% | 24% and 38%
16 | O=C(c1ccc(-c2cc(-c3c[nH]nc3-c3ccccn3)ccn2)cc1)N1CCOCC1 [GW812171] | 17 | 33 | 1 | 6 | 0 | 0 | 13 | 0 | 16 | 0 |  |  |  |  |  |  |  |  |  | 
17 | COc1ccc(Nc2nccc(N3CCC(NC(=O)Nc4cc(C)ccc4C)C3)n2)cc1 (centres unmarked) [GSK1379741] | 0 | 12 | 0 | 0 | 5 | 2 | 14 | 27 | 8 | 9 |  |  |  |  |  |  |  |  |  | 
18 | C[C@@H](Oc1cc(-n2cnc3ccc(NC(=O)NC(C)(C)C)cc32)sc1C(N)=O)c1ccccc1Cl [GSK346294] | 26 | 3 | 0 | 5 | 17 | 27 | 14 | 15 | 18 | 7 |  |  |  |  |  |  |  |  |  | 
19 | CNc1ncnc2[nH]ncc12 [SKF-18355] | 11 | 0 | 0 | 0 | 0 | 29 | 0 | 0 | 0 | 0 |  |  |  |  |  |  |  |  |  | 
20 | NCCNS(=O)(=O)c1ccc(-c2ccnc3[nH]ccc23)cc1 [GSK977617] |  |  | 0 |  |  |  |  | 0 |  |  | 52% and 31% | 6% and 0% |  | 5% and 0% | 16% and 15% | 13% and 16% | 23% and 15% |  | 11% and 0% | 11% and 1%
